{"source": "PubChem BioAssay AID2284323", "about": "(EPA ToxCast)", "note": "Where “and” joins values, the source holds several entries; their conditions need not be identical. Identical values can stand only once. Calls of active or inactive are those of the source. How the source made its calls: active means hit-call score of the fitted dose curve at least 0.9, where 1 is the maximum; inactive means score below 0.9."}
{"tested_on": "NCBI gene 447152", "experiment": "CCTE_GLTED_xIYD: CCTE's Xenopus Iodotyrosine Deiodinase (xIYD) Inhibition Assay, Great Lakes Toxicology and Ecology Division (GLTED) Lab", "description": "CCTE_GLTED_xIYD is a cell-free, single-readout assay that uses Xenopus (frog) iodotyrosine deiodinase (xIYD) enzyme from liver microsomes. Assay is based on iodide release measured by the Sandell-Kolthoff method and is run in 96-well plate format with assay plates run in triplicate (n=3) with measurements taken at 3 hours after chemical dosing. Platewise-normalization was used based on positive control (3-Nitro-L-tyrosine, MNT) and negative/solvent controls (DMSO, NaOH).CCTE_GLTED_xIYD is the assay component measured from the CCTE_GLTED_xIYD assay. It measures substrate involved in regulation of catalytic activity using spectrophotometry. The assay measures the deiodination activity of Xenopus (frog) IYD on the substrate monoiodotyrosine (MIT). After 3h incubation of substrate, enzyme, and test chemical, the components are applied to a 96-well Dowex column. Free iodide is not retained by the column and is separated from interfering assay components. The free iodide is measured by the Sandell-Kolthoff reaction in which the rate of reduction of cerium (Ce+4 to Ce+3) by arsenic (As+3 to As+5) is increased by the presence of iodide. This is observed as the loss of yellow color in the reaction and the quantified by the change in absorbance at 420 nm. The change in reaction rate is proportional to the amount of iodide present.Data from the assay component CCTE_GLTED_xIYD was analyzed at the assay endpoint CCTE_GLTED_xIYD in the positive analysis fitting direction relative to DMSO as the negative control and baseline of activity. Using a type of enzyme reporter, loss-of-signal activity can be used to understand iodotyrosine deiodinase activity. To generalize the intended target to other relatable targets, this assay endpoint is annotated to the 'dehalogenase' intended target family, where the subfamily is 'iodotyrosine deiodinase'.\nHuman transthyretin (TTR) assay, developed at Great Lakes Toxicology and Ecology Division (GLTED) within the EPA's Center for Computational Toxicology and Exposure (CCTE), is designed to test the chemicals' ability to displace T4 from the TTR protein. TTR (0.125uM) is incubated in presence of test chemical for 2 hours during which disrupting chemicals displace ANSA from the TTR protein. Results read fluorescence at 380 excitation and 475 emission."}
{"smiles": "O=S(=O)(O)C(F)(F)C(F)(F)C(F)(F)C(F)(F)C(F)(F)C(F)(F)C(F)(F)C(F)(F)F", "AC50": "36.4 µM (active) and 27.5 µM (active)"}
{"smiles": "NS(=O)(=O)C(F)(F)C(F)(F)C(F)(F)C(F)(F)C(F)(F)C(F)(F)C(F)(F)C(F)(F)F", "AC50": "61.2 µM (active)"}
{"smiles": "O=C(O)C(F)(F)C(F)(F)C(F)(F)C(F)(F)C(F)(F)C(F)(F)C(F)(F)C(F)(F)C(F)(F)C(F)(F)F", "AC50": "35.9 µM (active)"}
{"smiles": "O=C(O)C(F)(F)C(F)(F)C(F)(F)C(F)(F)C(F)(F)C(F)(F)C(F)(F)C(F)(F)C(F)(F)F", "AC50": "73.7 µM (active)"}
{"smiles": "O=C(O)C(F)(F)C(F)(F)C(F)(F)C(F)(F)C(F)(F)C(F)(F)C(F)(F)C(F)(F)F", "AC50": "39.2 µM (active)"}
